Data on 40 compounds can be found in PubChem BioAssay (Tox21).

Molecules are shown by their SMILES. Several values for one entry are separate records, joined by “and”; a condition that tells them apart may be missing. Equal values may be shown once. Inconclusive results are not listed. Where a call stands in place of a potency, no number is given. Values without a mark were called inactive. Activity calls are given as the source filed them. Calls come from the whole dose curve; as a rule, active = well fitted cell-killing curve with a large enough effect in the repeat runs; inconclusive = weak or mixed curves, or effect the other way; inactive = flat fitted curve, though single readings scatter.
Potency is the fitted concentration of half-maximal effect.

This assay is described as follows: qHTS RealTime-Glo MT Cell Viability Assay in HepG2 cells - 0 hour (AID 1224889). Note: nearly all actives have a fitted effect of over 50% in size. As to conditions: RealTime-Glo luminescence; series mostly up to 76.8 µM; activity change, negative = cytotoxicity: at the top concentration. The text has this:
U.S. Tox21 Program National Center for Advancing Translational Sciences [NCATS] NIH Chemical Genomics Center [NCGC] U.S. Environmental Protection Agency [EPA] National Institutes of Environmental Health Sciences [NIEHS] National Toxicology Program [NTP] U.S. Food and Drug Administration [FDA] Tox21 Assay Overview: Measure of cell viability is critical in the cell-base assay. Analysis of cell viability is necessary for the characterization of cell responses to cytotoxic drugs and environmental stress. A RealTime-Glo MT Cell Viability Assay to monitor cell viability in real time of continues cell culture during 40 hours of compound treatment was used to screen Tox21 10K library compounds in HepG2 cells. The RealTime-Glo MT Cell Viability Assay is a nonlytic, homogeneous, bioluminescent method to measure cell viability in real time using a simple, plate-based method. The assay involves adding NanoLuc luciferase and a cell-permeant prosubstrate to cells in culture. Viable cells reduce the proprietary prosubstrate to generate a substrate for NanoLuc luciferase. This substrate diffuses from cells into the surrounding culture medium, where it is rapidly used by the NanoLuc Enzyme to produce a luminescent signal. The signal correlates with the number of viable cells, making the assay well suited for cytotoxicity studies.
Tox21 Assay Protocol Summary: The mixture of HepG2 cell suspension and reagents were dispensed at 600cells/6 ul/well in 1536-well tissue culture treated black solid bottom plates using a Multidrop dispenser. After the assay plates were incubated at a 37 C/5% CO2 incubator for 5 hours, 23 nL of compounds dissolved in DMSO, positive and negative controls was transferred to the assay plate by a pintool work station. The plates were incubated at 37 C for 40 hours. The luminescence intensity were measured at 0h, 8h, 16h, 24h, 32h and 40h time points using ViewLux plate reader during compound treatment.
As for `C=CS(=O)(=O)O`, the “activity change, negative = cytotoxicity” value is -0.155%.
Regarding `CCCOC(=O)c1cc(O)c(O)c(O)c1`, the Potency entry was “inactive”.
As for `COC(c1ccccc1)(c1ccccc1)[C@H](Oc1nc(C)cc(C)n1)C(=O)O`, the “activity change, negative = cytotoxicity” value was -6.02% [at 35.3 µM].
Same read-out and setting: then `CCC(CO)(CO)COCC(CC)(CO)CO`, with 1.55%; and `CCCCN(CCO)CCCC`, with 10%; and `C[N+]1([O-])CCOCC1`, with 0.96%.
Take `CC(C)CCOCc1ccccc1`: the “activity change, negative = cytotoxicity” value is -5.31%.
As for `C=C(C)C(=O)O`, the Potency result was “inactive”.
On the same count and under the same terms, then `O=Nc1ccc(Nc2ccccc2)cc1`, with 19.6 µM (active); and `c1ccc2n[nH]nc2c1`, with “inactive”.
Consider `O=C1Nc2ccccc2C1(c1ccc(O)cc1)c1ccc(O)cc1`, for which the “activity change, negative = cytotoxicity” value is -15.2% [at 35.3 µM].
In the case of `Cc1c(O)cccc1C(=O)N[C@@H](CSc1ccccc1)[C@H](O)CN1C[C@H]2CCCC[C@H]2C[C@H]1C(=O)NC(C)(C)C`, the Potency entry is “inactive”.
Turning to `CC(C)(C)NCC(O)COc1ccccc1OCC1CCCO1` (stereo not given), the “activity change, negative = cytotoxicity” value was -1.64% [at 35.3 µM].
For `CC1COC(=O)O1` (stereo not given), the Potency entry is “inactive”.
Consider `Nc1ccc(O)cc1`, for which the “activity change, negative = cytotoxicity” value is -0.373% [at 35.3 µM].
As for `O=C(Oc1ccccc1)c1ccccc1O`, the Potency entry was “inactive”.
In the case of `CC(C)(c1ccccc1)c1ccc(Nc2ccc(C(C)(C)c3ccccc3)cc2)cc1`, the Potency result is “inactive”.
On the same count and under the same terms, then `Cc1cc(Cc2cc(C)cc(C(C)(C)C)c2O)c(O)c(C(C)(C)C)c1`, with “inactive”.
As to `CC(=O)OCC1=C(C(=O)O)N2C(=O)[C@@H](NC(=O)Cc3cccs3)[C@H]2SC1`, the “activity change, negative = cytotoxicity” value is 1.9% [at 35.3 µM].
Consider `CCN(CC)CCOc1ccc(/C(=C(\Cl)c2ccccc2)c2ccccc2)cc1`, for which the Potency entry was “inactive”.
In the case of `c1ccc2c(c1)-c1cccc3c1c-2cc1ccccc13`, the Potency result is “inactive”.
The same measure, in the same setting: then `O=S(=O)(O)c1ccc2nc(-c3ccccc3)[nH]c2c1`, with “inactive”; and `CC(=O)N[C@@H](CS)C(=O)O`, with “inactive”; and `Cc1cc(C(C)(C)C)c(O)c(C(C)(C)C)c1`, with “inactive”.
In the case of `COC(=O)[C@H]1[C@H]2C[C@@H]3c4[nH]c5cc(OC)ccc5c4CCN3C[C@H]2C[C@@H](OC(=O)c2cc(OC)c(OC)c(OC)c2)[C@@H]1OC`, the Potency entry was “inactive”.
Turning to `CN(C)c1ccc2nc3ccc(=[N+](C)C)cc-3sc2c1`, the Potency result is “inactive”.
For the compound `CCC(C)(Oc1ccc(C2(c3ccc(OC(C)(CC)C(=O)O)cc3)CCCCC2)cc1)C(=O)O` (stereo not given), the “activity change, negative = cytotoxicity” value was -1.38% [at 35.3 µM].
On the same count and under the same terms, then `C=CC(=O)OCCCCCCCC`, with 10.5%.
Turning to `CC(C)(C)c1cc(C(C)(C)C)c(O)c(C(C)(C)C)c1`, the Potency entry is “inactive”.
Still for that read-out and setting: then `Cc1cc(C2(c3cc(C)c(O)cc3C)OS(=O)(=O)c3ccccc32)c(C)cc1O`, with 19.5 µM (active) and 15.5 µM (active).
Consider `O=C(O)CP(=O)(O)O`, for which the “activity change, negative = cytotoxicity” value was -0.794% [at 35.3 µM].
`NCCO`: the Potency entry was “inactive”.
Still for that read-out and setting: then `OCCOCCN1CCN(C(c2ccccc2)c2ccc(Cl)cc2)CC1` (stereo not given), with “inactive”; and `CCCCC(CC)COC(=O)CC(C(=O)OCC(CC)CCCC)S(=O)(=O)O` (stereo not given), with “inactive”.
As to `CCN1CCCC1CNC(=O)c1cc(S(=O)(=O)CC)c(N)cc1OC` (stereo not given), the “activity change, negative = cytotoxicity” value is 7.22% [at 35.3 µM].
Same read-out and setting: then `O=C(O)CCc1ccccc1`, with 3.41%.
For `CC(C)(C)NCC(O)c1cc(O)cc(O)c1` (stereo not given), the “activity change, negative = cytotoxicity” value is -6.63% [at 35.3 µM].
On to `CCOc1ccccc1C(N)=O`, for which the Potency entry is “inactive”.
On the same count and under the same terms, then `OCCN1CCNCC1`, with “inactive”.
On to `COc1nc(C)nc(Cl)c1NC1=NCCN1`, for which the “activity change, negative = cytotoxicity” value was 1.22% [at 35.3 µM].
